In PubChem BioAssay (NCI):
The panel holds about 83,000 compounds, 20% with a hit somewhere; the sample as a whole holds those more often.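 Interpretation: 100, growth as untreated; towards 0, rising growth inhibition; 0, no net growth; 0 to -100, cell death. Compounds scoring below 10 were considered active.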 Values without a mark were called inactive. Active and inactive are the calls of the source.

What follows are compounds tested on OVCAR-5 ovarian (assay: NCI-60 one-dose screen, 48 h (100 = growth as untreated, 0 = no growth, -100 = all killed)). Conditions: 10 µM unless noted.

Row | Compound | growth
1 | CCOC(=O)C1=C(C)NC(C)=C(C(=O)OCC)C1(C)C | 99.7%
2 | Cc1[nH]c2ccc(F)cc2c1CCNC(=O)C1CCN(C(=O)c2ccccc2)C1 (stereo not given) | 81.8% [25 µM]
3 | COc1ccc(C(=O)N2NC(=O)/C(=C/c3ccc(Br)cc3)N=C2c2ccccc2)cc1 | 91.4%
4 | Cc1ccc(-c2cc3nc(-c4ccccc4)nc(C(Cl)Cl)n3n2)cc1 | -27.2% (active)
5 | O=C(Nc1cccc(-n2cc(-c3ccncc3)c(-c3ccc(Cl)c(O)c3)n2)c1)Nc1cccc(C(F)(F)F)c1 | 62.4%
6 | COC(OC)c1ccccc1 | 107%
7 | COc1ccc(NC(=O)c2c(Nc3ccc(OC)cc3OC)n[nH]c2N)c(OC)c1 | 96.3%
8 | CC(C)(C)n1cc(-c2ccnc(NCCCNS(=O)(=O)c3ccc(F)cc3)c2)c(-c2cccc(O)c2)n1 | 65%
9 | O=C(C1=Cc2cc3ccccc3n2Cc2cnnn21)c1ccccc1 | 89.2%
10 | N=C(N)c1ccc(-c2ccc(-c3cncc4ccccc34)s2)cc1F | -94.7% (active)
11 | c1cc(C2=N[C@@H]3c4ccccc4C[C@@H]3O2)nc(C2=N[C@@H]3c4ccccc4C[C@@H]3O2)c1 | 98.3%
12 | CN(C)c1oc(C2OC2c2ccccc2)nc1C#N (stereo not given) | 89.6%
13 | COc1cccc(-c2cc3c(O)cc(C#N)cc3[nH]2)c1 | 94.7%
14 | c1ccc(-c2nc(N3CCNCC3)c3nc(-c4ccccc4)oc3n2)cc1 | -1.51% (active)
15 | CN(C[C@H]1Cc2c(cccc2N2CCN(Cc3ccccn3)CC2)CN1)[C@H]1CCCc2cccnc21 | 71%
